Compound activity from PubChem.
In the library only some 3.3% were active in any assay of this set; here they are far more common.
USP2a inh: qHTS Assay for Inhibitors of Ubiquitin-specific Protease USP2a Using CHOP2 as the Reporter | AID 463254, 2010 | Ubiquitin carboxyl-terminal hydrolase 2 (Homo sapiens), O75604 | Potency, µM (titrated, usually from 38.3 µM), hits mostly inhibitors | 330,000 tested, 0.01% active | USP2 core, Ub-CHOP2 coupled fluorogenic reporter, 485/531
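Deubiquitinase activity read as fluorescence (485/531 nm) after Ub-CHOP2 cleavage activates the enterokinase reporter on its substrate; USP2 core 10nM, Ub-CHOP2 and substrate 25nM each, 30min compound preincubation then 60min RT; data normalized to NEM, curves fitted.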
WRN inhibitor: qHTS for Inhibitors of WRN Helicase | Bifunctional 3'-5' exonuclease/ATP-dependent helicase WRN (Homo sapiens), Q14191 | WRN helicase unwinding, fluorescent forked duplex, kinetic | Potency, µM (titrated, usually from 114 µM), hits mostly inhibitors | 360,000 tested, 0.46% active | AID 651768, 2012; note: nearly all actives have a fitted effect of over 55% in size
Target sequence (Q14191 whole entry, looked up): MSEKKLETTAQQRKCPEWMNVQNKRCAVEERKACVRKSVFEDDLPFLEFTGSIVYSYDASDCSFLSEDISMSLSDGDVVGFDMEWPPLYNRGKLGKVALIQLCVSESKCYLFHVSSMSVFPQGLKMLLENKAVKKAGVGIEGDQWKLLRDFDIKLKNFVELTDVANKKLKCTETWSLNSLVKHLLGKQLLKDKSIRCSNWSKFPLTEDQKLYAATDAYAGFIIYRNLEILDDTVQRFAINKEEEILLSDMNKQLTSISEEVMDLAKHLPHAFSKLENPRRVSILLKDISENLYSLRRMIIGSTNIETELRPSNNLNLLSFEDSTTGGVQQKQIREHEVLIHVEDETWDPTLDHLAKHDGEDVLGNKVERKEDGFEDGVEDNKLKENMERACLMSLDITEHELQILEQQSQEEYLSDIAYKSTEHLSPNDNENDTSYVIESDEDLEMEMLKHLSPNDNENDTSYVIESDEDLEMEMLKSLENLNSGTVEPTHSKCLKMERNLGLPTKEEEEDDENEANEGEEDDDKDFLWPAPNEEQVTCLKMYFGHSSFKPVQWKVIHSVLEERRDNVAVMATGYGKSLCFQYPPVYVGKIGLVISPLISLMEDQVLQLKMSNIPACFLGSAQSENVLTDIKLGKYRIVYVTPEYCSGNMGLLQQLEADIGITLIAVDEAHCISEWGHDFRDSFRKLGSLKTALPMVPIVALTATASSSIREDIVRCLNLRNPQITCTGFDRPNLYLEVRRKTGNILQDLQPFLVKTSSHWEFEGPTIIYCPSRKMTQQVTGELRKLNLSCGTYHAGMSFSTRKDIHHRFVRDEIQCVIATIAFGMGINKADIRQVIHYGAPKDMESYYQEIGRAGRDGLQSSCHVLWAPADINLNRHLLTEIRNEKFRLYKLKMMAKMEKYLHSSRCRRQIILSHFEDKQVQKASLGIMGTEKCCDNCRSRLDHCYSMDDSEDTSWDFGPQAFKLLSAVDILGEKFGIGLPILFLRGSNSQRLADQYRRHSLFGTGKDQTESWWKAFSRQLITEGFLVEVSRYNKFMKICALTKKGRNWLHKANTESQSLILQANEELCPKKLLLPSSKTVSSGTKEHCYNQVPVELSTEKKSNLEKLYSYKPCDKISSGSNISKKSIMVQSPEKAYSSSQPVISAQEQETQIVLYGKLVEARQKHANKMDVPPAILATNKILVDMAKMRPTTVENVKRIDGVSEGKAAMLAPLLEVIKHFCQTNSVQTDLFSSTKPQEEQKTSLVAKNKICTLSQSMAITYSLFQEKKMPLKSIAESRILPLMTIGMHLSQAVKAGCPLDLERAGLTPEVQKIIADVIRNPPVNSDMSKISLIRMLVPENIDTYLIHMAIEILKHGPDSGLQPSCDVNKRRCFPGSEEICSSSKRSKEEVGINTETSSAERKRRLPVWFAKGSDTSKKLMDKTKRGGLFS
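Screening of the MLSMR collection measured strand separation of a quenched forked DNA duplex (100 nM) by 20 nM WRN with 2 mM ATP, all final. Compounds were preincubated with enzyme 15 min at room temperature.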
USP1 inh: Inhibitors of USP1/UAF1: Primary Screen; recombinant USP1/UAF1, Ub-Rhodamine cleavage fluorescence; Potency, µM (top dose mostly 57.1 µM), most hits filed as inhibitors; 390,000 tested, 0.23% active; AID 743255, 2014; note: nearly all actives have a fitted effect of over 60% in size
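In this screen, compounds sit with the deubiquitinase complex (1nM) for 15 min at room temperature before Ub-Rho is added at 150nM final. Fluorescence rise is then followed for 6 reads every 60 seconds.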
PI5P4K alpha inh: qHTS for Inhibitors of phosphatidylinositol 5-phosphate 4-kinase (PI5P4K) | PI5P4Kalpha enzyme, ADP-Glo luminescence, 60 min; stronger effect = lower value | max response, % | 330,000 tested, 1.2% active; active = max response of -50% or lower; inconclusive = between -30% and -50%; inactive = -30% or higher; note: value at the top dose of about 77 µM
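Single end-point luminescence (ADP-Glo) quantified ADP from PI5P4Kalpha turnover; ATP 5 microM final, 1 h at RT, 0.1% CHAPS and 0.28 mM EGTA in HEPES pH 7.4.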
PLK1 PBD block: qHTS for Inhibitors of PLK1-PDB (polo-like kinase 1 - polo-box domain): Primary Screen; Serine/threonine-protein kinase PLK1 (Homo sapiens), P53350; Plk1 PBD binding of FITC phosphopeptide, fluorescence polarization; Potency, µM, most hits filed as inhibitors; 360,000 tested, 2.8% active; AID 720504, 2013; note: series mostly up to about 57 µM; nearly all actives have a fitted effect of over 65% in size
Numbers stand for hits; - = inactive; ? = inconclusive; . = not tested or not shown. Unless noted, calls come from the whole dose curve; as a rule, active = well fitted curve in the direction sought with a large enough effect; inconclusive = small, poorly fitted or top-dose-only effect, or another doubt; inactive = no such curve, though single readings can be large; an effect the other way counts as inactive or inconclusive.

SMILES | USP2a inh | WRN inhibitor | USP1 inh | PI5P4K alpha inh | PLK1 PBD block
CN(C1CCCCC1)S(=O)(=O)c1ccc(Cl)c(C(=O)O)c1 | - | - | - | - | 19µM
CCCN1C(=O)/C(=C\C=C2/Sc3ccccc3N2CCO)SC1=S | - | - | - | - | -
CC1=C(C#N)c2nc(N)c(C#N)c(C)c2/C1=C\c1ccc(OCC(=O)O)c(Cl)c1 | - | ? | - | ? | 8.4µM
Cc1ccc(NC(=O)CCCn2c(=O)c3cccn3c3cccnc32)cc1C | . | . | - | . | .
COc1ccccc1NC(=O)c1ccccc1S(=O)(=O)c1ccc([N+](=O)[O-])cc1 | - | - | - | - | -
COc1ccc(S(=O)(=O)N2CCOCC2)cc1NC(=O)CSc1nc(C)c(C)c(C)n1 | - | - | - | - | ?
Oc1c(Br)cc(/C=N/Nc2nncc3ccccc23)cc1Br | - | - | ? | -61.5 | -
S=c1ncc2[nH]c(=S)[nH]c2[nH]1 | . | ? | - | -83.7 | 1.68µM
Cc1ccc2onc(CC(=O)Nc3ccc(C(C)C)cc3)c2c1 | . | . | - | . | .
O=C(CSc1ccc(Cl)cc1)NC(=O)c1ccccc1 | - | - | - | - | 12µM
CCOC(=O)c1c(NC(=O)Cn2nc(C(F)F)cc2C(F)F)sc(C)c1C | - | - | - | - | -
CC(C)(C)c1nnc(NC(=O)c2ccc3c(c2)OCO3)s1 | - | - | - | ? | 5.97µM
COc1ccc(NS(=O)(=O)c2cc(N)ccc2N2CCCCC2)cc1 | - | - | - | - | -
COc1ccc2c(c1)c1c(c(=O)n(CCc3ccccc3)c(=O)n1Cc1cccc(F)c1)n2C | . | . | - | . | .
O=C(NC(C(=O)c1ccccc1)n1c(=O)cc[nH]c1=S)c1ccccc1 (centres undefined) | - | - | - | . | 27µM
Cc1ccccc1NC(=S)Nc1cccc2cnccc12 | - | - | - | - | ?
CCC/C(O)=C1\C(=O)CC(C)(C)CC1=NCCO | - | - | - | - | -
COc1ccc(Cl)cc1S(=O)(=O)NCc1ccc2c(c1)CCN2C(=O)c1cccc(C)c1 | . | . | - | . | .
Cc1cc(=O)oc2cc(NC(=S)NNC(=O)c3c(Cl)cnn3C)ccc12 | - | ? | - | -53 | -
CC(=O)c1ccc(NS(=O)(=O)c2ccc([N+](=O)[O-])cc2)cc1 | . | - | - | - | -
CCOc1ccccc1CNC(=O)c1ccc2c(c1)sc1nc(-c3cccc(OC)c3)cn12 | . | . | - | . | .
CCOc1ccc(-c2cc(NC(=O)c3c(F)cccc3F)c(C(=O)O)s2)cc1 | - | - | - | ? | 34µM
OC1=C(O)c2nc3cc(F)ccc3nc21 | - | - | - | - | 21µM
CC(=O)Nc1ccc(NC(=O)c2ccccc2S(=O)(=O)c2ccc([N+](=O)[O-])cc2)cc1 | - | - | - | - | 15µM
COc1ccc2c(C)c(CC(=O)N3CCN(C(=O)C4COc5ccccc5O4)CC3)c(=O)oc2c1C (centres undefined) | - | - | - | - | 3.4µM
SMILES | USP2a inh | WRN inhibitor | USP1 inh | PI5P4K alpha inh | PLK1 PBD block
CCOC(=O)c1c(-c2ccccc2Cl)csc1NC(=O)c1cc(S(=O)(=O)N2CCOCC2)ccc1C | - | - | - | - | 11µM
COc1ccc(N(C(=O)c2ccc(C(C)(C)C)cc2)S(=O)(=O)c2ccc(Cl)cc2)cc1 | . | . | - | . | .
CSc1cccc(N2C(=O)C3CCCN3C2=S)c1 (centres undefined) | - | - | - | - | 10.6µM
Oc1ccc(N=Cc2ccc(-c3cccs3)s2)cc1 | - | 50µM | 13µM | . | -
O=C(O)CNC(=O)CCn1nnc2ccccc2c1=O | - | - | - | - | 30µM
Cc1ccc(C)n1C1CCS(=O)(=O)C1 (centres undefined) | - | - | - | - | -
COc1cc(/C=N/Nc2ccccc2[N+](=O)[O-])ccc1OC(=O)c1ccccc1F | - | - | - | - | -
Cc1nc(-c2cccc(S(=O)(=O)N3CCOCC3)c2)cs1 | - | - | - | . | 9.5µM
COc1ccc(OC)c(-c2nnc3n(Cc4ccc(C)cc4)c(=O)c4ccccc4n23)c1 | . | . | - | . | .
